# Laboratory results published in PubChem BioAssay (NCATS).
# Several values for one entry are separate records, joined by “and”; a condition that tells them apart may be missing. Identical values can stand only once. Inconclusive results are not listed. Activity calls are given as the source filed them. Calls come from the whole dose curve; as a rule, active = well fitted inhibition curve with a large enough effect; inconclusive = small, poorly fitted or top-dose-only effect; inactive = flat fitted curve, though single readings scatter.
# Test system: not listed separately
# Experiment: qHTS Assay for Lipid Storage Modulators (AID 1519)
# Conditions: Drosophila S3 cells, BODIPY lipid droplet/cell ratio, laser cytometry; measured here: lipid channel max response; cells loaded with oleic acid
# Summary of the method: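 Cells seeded at 5,000 per well were treated with compounds over a concentration series and loaded with oleic acid (400 uM, as added). Lipid droplet fluorescence (488 nm excitation, 500-530 nm channel) was read by laser-scanning cytometry and normalized to 20 uM Triacsin C.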
row,SMILES,max response
1,CO[C@]1(C2=NCCN2)COc2ccccc2O1,10.7%
2,CCNCCCNCCCNCCCNCC,-12.2%
3,CCCCCCCCCCCC(=O)O[C@H](CC(=O)O)C[N+](C)(C)C,-11.1%
4,CC(C)(C)NC[C@H](O)c1ccc(O)c(CO)c1,-19.3% and -13%
5,CCCN(CCC)C[C@@H]1CCCCN1CCNC(=O)N1c2ccccc2C(=O)Nc2cccnc21,-7.53%
6,Cc1ccc(/C(=C/CN2CCCC2)c2ccccn2)cc1,-0.659% and 14%
7,Fc1ccc(C(c2ccc(F)cc2)N2CCN(C/C=C\c3ccccc3)CC2)cc1,-22.1%
8,N#C/C(=C\c1ccc(O)c(O)c1)C(N)=O,9.4%
9,C[C@H](N)C(=O)O,-5.58%
10,CC(=O)Nc1ccc(OC[C@@H](O)CNC(C)C)cc1,-5.59% and -8.67%
11,N[C@@H](Cn1cc(I)c(=O)n(Cc2ccc(C(=O)O)cc2)c1=O)C(=O)O,1.43%
12,COc1ccccc1N1CCN(C[C@@H](O)COc2cccc3ccccc23)CC1,-0.579%
13,CS(=O)(=O)Nc1c(O)ccc2c1CCC[C@H]2C1=NCCN1,-17.3%
14,N[C@@H](C(=O)O)c1ccc(C(=O)O)cc1,17.4%
15,CC(C)NC[C@@H](O)COc1cccc2[nH]ccc12,-7.67% and 11.8%
16,CC(=O)N[C@@H](C(=O)O)C(C)(C)SN=O,28.4%

# Target: Ubiquitin carboxyl-terminal hydrolase 1 (Homo sapiens) (UniProt O94782)
# Sequence (O94782 whole entry, looked up): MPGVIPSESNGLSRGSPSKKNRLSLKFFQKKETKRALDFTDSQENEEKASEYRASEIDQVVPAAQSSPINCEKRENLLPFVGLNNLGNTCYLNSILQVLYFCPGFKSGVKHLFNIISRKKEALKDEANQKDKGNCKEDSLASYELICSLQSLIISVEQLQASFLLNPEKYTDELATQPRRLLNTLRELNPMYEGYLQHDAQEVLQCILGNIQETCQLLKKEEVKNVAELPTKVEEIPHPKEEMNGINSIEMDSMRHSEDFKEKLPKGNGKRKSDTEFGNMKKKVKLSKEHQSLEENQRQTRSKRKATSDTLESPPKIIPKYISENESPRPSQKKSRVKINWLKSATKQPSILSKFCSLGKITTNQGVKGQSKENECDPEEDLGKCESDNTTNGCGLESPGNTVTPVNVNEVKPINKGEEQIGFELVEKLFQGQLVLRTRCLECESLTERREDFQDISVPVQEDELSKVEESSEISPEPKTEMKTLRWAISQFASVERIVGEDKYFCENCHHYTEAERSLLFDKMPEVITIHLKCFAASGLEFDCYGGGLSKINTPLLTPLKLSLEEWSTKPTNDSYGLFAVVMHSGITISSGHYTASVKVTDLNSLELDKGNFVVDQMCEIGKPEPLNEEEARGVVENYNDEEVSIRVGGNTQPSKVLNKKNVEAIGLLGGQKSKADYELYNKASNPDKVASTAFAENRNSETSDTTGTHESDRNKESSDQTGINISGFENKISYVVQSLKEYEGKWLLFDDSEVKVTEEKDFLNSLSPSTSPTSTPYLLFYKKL
# Experiment: Inhibitors of USP1/UAF1: Pilot qHTS (AID 504865);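 note: rhodamine fluorescence freed from ubiquitin-rhodamine substrate followed over time; top concentration of the series differs between compounds; % is set by controls: 0 for no effect and ±100 for the full control effect; nearly all actives have a fitted effect of over 35% in size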
# Conditions: purified USP1/UAF1, Ub-rhodamine cleavage fluorescence; series mostly up to 114 µM; activity change, negative = inhibition: at the top concentration
# Summary of the method: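 USP1/UAF1 complex (1nM) preincubated with compound 15 min at room temperature, then Ub-Rho substrate (150nM final) added. Fluorescence read kinetically at 480/540 nm, 6 reads every 60 seconds. Buffer: 50mM HEPES pH 7.8, 0.5mM EDTA, 0.1 mg/ml BSA, 1mM TCEP, 0.01% Tween-20.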
SMILES,"activity change, negative = inhibition",Potency
CCNCCCNCCCNCCCNCC,-7.27% (inactive),–
CCCCCCCCCCCC(=O)O[C@H](CC(=O)O)C[N+](C)(C)C,-7.83% (inactive),–
CC(C)(C)NC[C@H](O)c1ccc(O)c(CO)c1,1.47% [at 54.9 µM] (inactive),–
CCN(CC)c1ncnc2c1ncn2[C@@H]1O[C@@H](COP(=O)(O)OP(=O)(O)C(Br)(Br)P(=O)(O)O)[C@H](O)[C@H]1O,-5.22% (inactive),–
Cc1ccc(/C(=C/CN2CCCC2)c2ccccn2)cc1,–,inactive
CC(=O)Nc1ccc(OC[C@@H](O)CNC(C)C)cc1,–,inactive
N[C@@H](Cn1cc(I)c(=O)n(Cc2ccc(C(=O)O)cc2)c1=O)C(=O)O,-12% (inactive),–
COc1ccccc1N1CCN(C[C@@H](O)COc2cccc3ccccc23)CC1,-1.41% [at 54.9 µM] (inactive),–
N[C@@H](C(=O)O)c1ccc(C(=O)O)cc1,–,inactive
CC(=O)[C@H]1CC[C@H]2C3CC=C4C[C@@H](O)CC[C@]4(C)C3CC[C@]12C (stereo partly drawn),-5.41% (inactive),–
CC(C)NC[C@@H](O)COc1cccc2[nH]ccc12,12.8% [at 54.9 µM] (inactive),–
C/C=C1\C2C=C(C)CC1(N)c1ccc(=O)[nH]c1C2 (stereo not drawn),-7.73% (inactive),–
